The whole screen tested about 1,400 compounds, of which fewer than 10 were called active. Roughly 8% stayed inconclusive and do not appear here. The list is a sample of the results. Values without a mark were called inactive. The call rests on the fitted dose curve; in most records, active means well fitted curve in the direction sought with a large enough effect; inconclusive means small, poorly fitted or top-dose-only effect, or another doubt; inactive means no such curve, though single readings can be large or run the other way.
These compounds were tested against Transient receptor potential cation channel subfamily V member 1 (Homo sapiens) (UniProt Q8NER1) (assay: qHTS Assay for Compounds that Act as Potentiators of the Vanilloid Receptor 1: Hit Validation). Conditions: TRPV1-expressing cells, Fluo-8 calcium influx, capsaicin EC20; series mostly up to 42.1 µM; activity change, positive = potentiation: at the top concentration.
Chain of Transient receptor potential cation channel subfamily V member 1 (Homo sapiens) (Q8NER1 whole entry, looked up): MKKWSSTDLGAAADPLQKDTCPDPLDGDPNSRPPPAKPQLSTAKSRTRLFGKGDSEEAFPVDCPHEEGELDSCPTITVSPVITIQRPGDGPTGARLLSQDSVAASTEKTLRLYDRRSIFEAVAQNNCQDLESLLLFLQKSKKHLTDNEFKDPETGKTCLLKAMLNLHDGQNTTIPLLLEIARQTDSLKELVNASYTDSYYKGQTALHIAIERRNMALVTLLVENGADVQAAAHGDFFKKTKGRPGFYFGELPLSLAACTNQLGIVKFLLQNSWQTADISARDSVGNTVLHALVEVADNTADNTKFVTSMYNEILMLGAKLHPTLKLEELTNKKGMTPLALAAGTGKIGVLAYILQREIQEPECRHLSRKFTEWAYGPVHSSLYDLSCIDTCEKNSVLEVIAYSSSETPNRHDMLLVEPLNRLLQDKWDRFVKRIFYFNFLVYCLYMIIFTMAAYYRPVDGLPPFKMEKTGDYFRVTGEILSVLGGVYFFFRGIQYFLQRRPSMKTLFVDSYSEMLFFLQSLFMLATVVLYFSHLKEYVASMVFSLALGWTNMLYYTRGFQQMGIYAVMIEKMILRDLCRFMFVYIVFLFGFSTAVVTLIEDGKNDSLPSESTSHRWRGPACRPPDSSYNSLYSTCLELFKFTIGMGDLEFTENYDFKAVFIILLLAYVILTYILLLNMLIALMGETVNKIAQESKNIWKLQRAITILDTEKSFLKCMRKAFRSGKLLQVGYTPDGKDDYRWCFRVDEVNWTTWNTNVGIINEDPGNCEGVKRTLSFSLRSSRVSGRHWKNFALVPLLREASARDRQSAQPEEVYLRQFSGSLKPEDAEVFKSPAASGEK
Description: The transient receptor potential ion channel, family V, number 1, (TRPV1) is one of the most important molecular transducers of painful stimuli and a potential target for analgesic drug development. Although recent clinical trials with orthosteric antagonists have not produced a successful drug because of a hyperthermia side effect and their tendency to block thermal noxious pain, this ion channel is undeniably well placed in the pain pathway, and the idea of blocking pain signals before they enter the CNS is an excellent concept and of proven efficacy when TRPV1 agonists are used. We propose a new approach involving allosteric modulation to impose an activity-dependent constraint within the context of inflammation and tissue damage that would alter the responsiveness of the channel in a way that an orthosteric vanilloid antagonist cannot achieve. We believe that the allosteric modulator approach has not been explored for this target. The main goal of this proposal is to identify additional, new, potent allosteric modulators of TRPV1 that can be used to investigate TRPV1 function. Our recent report provides evidence of proof of concept, but the compounds are just at the edge of utility in terms of potency. […] The question of whether they can be used as analgesic agents is complex, but if suitable compounds are identified then testing for analgesic properties will be conducted. Compounds identified as agonists were re-tested in the primary screen for hit validation. NIH Chemical Genomics Center [NCGC] NIH Molecular Libraries Probe Centers Network [MLPCN] MLPCN Grant: MH089480 Assay Submitter (PI): Michael Iadarola, National Institute of Dental and Cranofacial Research
Upon TRPV1 activation in TRPV1 cells, the channel opens and extracellular cations flow through the channel into the cytosol. A calcium binding dye (Fluo-8) becomes fluorescent when bound to calcium. This dye is pre-loaded into cells and is used as a marker for calcium influx. The amount of accumulated calcium is precisely quantified using the FDSS kinetic reader and the calcium dye. For the HTS assay, freshly prepared cells are plated at a density of 2000/well in 3 ul medium in 1536-well plates and cultured overnight at 35.5C. Cells will be loaded with 1 ul of the homogeneous calcium dye (ABD Bioquest) at room temperature for 40 to 90 minutes. Plates will be loaded into the FDSS kinetic reader and a 1 sec / cycle for 10 second baseline signal will be measured. Compound library will then be added with a pintool at 23 nl and measured kinetically for 3 minutes. This portion of the read is considered the agonist portion of the screen. Following the 3 minutes of incubation, an on board pipettor will deliver 1 ul of capsaicin for a final concentration equal to the EC20. Signal will be measured kinetically for an additional 2 minutes. This portion of the read is considered the allosteric enhancer portion of the screen. The FDSS reader has a standard filter set capable of measuring calcium bound Fluo-8 (ex=480 and em=520 nm).
Potency means the concentration at half of the fitted maximal effect.
Wherever activity change, positive = potentiation is given: % of control where 0% means no effect.

Structure (SMILES) | activity change, positive = potentiation | Potency
CCO[C@H]1OC(C(=O)NC2CC2)=C[C@@H](c2c[nH]c3ccccc23)[C@@H]1CCCO | -2.5% | –
COc1ccc(CNC(=O)C2(CC3CC(c4ccccc4)=NO3)CCN(C(=O)C3CCCC3)CC2)cc1 (stereo not drawn) | -5.73% | –
CC(=O)c1cc(-c2ccc(F)cc2)n(CCC(=O)Nc2cccnc2)c1C | -38.3% | –
O=C(Cc1cccs1)Nc1cccc(-c2ccc3nncn3n2)c1 | 6.87% | –
CCCCOc1ccc(C(=O)Nc2cccc(-n3cnnn3)c2)cc1OC | -34.7% | –
CC(C)(C)c1ccc(/C=C/C(=O)Nc2ccncc2)cc1 | -38.6% | –
COCCNC(=O)c1cccc(OC2CCN(Cc3cccc(C(C)=O)c3)CC2)c1 | -4.75% | –
COc1ccc(CCNC(=O)c2noc3c2CCCC3)cc1OC | -9.36% | –
CCOC(=O)N/N=C1\CCS(=O)(=O)c2ccc(Cl)cc21 | 4.78% | –
CCOC(=O)/C=C1\CN(CCC(C)C)S(=O)(=O)c2ccccc21 | -8.51% | –
O=C(CSc1nnc(Cc2ccccc2)o1)NC1CC2CCC1C2 (stereo not drawn) | 6.43% | –
COc1cc2[nH]c(C(=O)Nc3ccc(F)cc3)cc2c(OC)c1OC | -38.3% | –
COc1ccc(OC)c(NC(=O)CCN2C(=O)c3ccccc3C2=O)c1 | 4.29% | –
CCCN1C(=O)/C(=C/c2ccncc2)SC1=S | -8.91% | –
Cc1nn(C)c(C(=O)Nc2ccc(S(=O)(=O)NC34CC5CC(CC(C5)C3)C4)cc2)c1Br | -0.96% | –
CN(c1ccccc1)S(=O)(=O)c1ccc(Cl)c(C(=O)NCCc2c[nH]c3ccccc23)c1 | -6.03% | –
Cc1cccc(-n2c(=O)[nH]c3c(C(N)=O)nc(CC(C)C)nc32)c1 | 0.951% | –
Cc1ccccc1C(=O)Nc1nnc(-c2ccc(C(C)(C)C)cc2)s1 | -7.15% | –
COc1cc(OC)c(NC(=O)CCc2nc(-c3ccc(C)cc3)no2)cc1Cl | -4.21% | –
Cc1c(Cl)ccc2sc(NC(=O)c3ccco3)nc12 | -36% | –
CC1CCN(C(=O)c2cc(-c3ccc4c(c3)OCO4)on2)CC1 | -36.7% | –
Cc1cnc(NC(=O)c2cc3c(s2)CCCC3)s1 | -38.8% | –
COc1ccc(NC(=O)c2ccc(Br)c(S(=O)(=O)N3CCOCC3)c2)cc1 | -24.8% | –
Cn1c(=O)c2ccccc2n(CC(=O)Nc2ccc3c(c2)OCCO3)c1=O | -4.73% | –
COCCNC(=O)CSc1nc2ccccc2c(=O)n1CC1CCCO1 (stereo not drawn) | 0.611% | –

Structure (SMILES) | activity change, positive = potentiation | Potency
O=C(Nc1ccccc1)Nc1nnc(SCc2ccc(Cl)cc2)s1 | 13.8% | –
CCN(CC)CCN(Cc1cc2cc(C)ccc2[nH]c1=O)C(=O)Nc1ccccc1OC | -7.28% | –
CCN1C(=O)[C@@H]2[C@H](C1=O)[C@@H]1C(=O)Nc3ccccc3C(=O)N1[C@@H]2c1ccc(Br)cc1 | 2.73% | –
Cn1nc(C(C)(C)C)cc1C(=O)NCc1ccc(N2CCCC2=O)cc1 | -1.47% | –
Cc1cc(NC(=O)C(C)C)ncc1NC(=O)c1cccc(F)c1 | -6.46% | –
Cc1cccc(NCc2cc(Cl)cc(Cl)c2O)n1 | -19.8% | –
Cc1nnc(SCC(=O)N(C)CC(=O)Nc2ccc(F)cc2)n1Cc1ccccc1 | -5.01% | –
COc1ccc(C(C#N)c2cnccn2)cc1OC (stereo not drawn) | 4.57% | –
O=C1c2ccc(Oc3ccc([N+](=O)[O-])cc3)cc2C(=O)N1CCCO | -2.6% | –
CCN(c1ccccc1)S(=O)(=O)c1ccc2c(c1)N(C(C)=O)CCO2 | -20.4% | –
CC(C)NC(=O)COC(=O)c1ccc(O)cc1 | -9.92% | –
CCCCCC(=O)NC(NC(=S)N1CCOCC1)C(Cl)(Cl)Cl (stereo not drawn) | -38.2% | –
Cc1oc(C(C)(C)C)cc1C(=O)N1CCCC1C(=O)O (stereo not drawn) | -8.94% | –
O=C(N/N=C/c1cccnc1)c1ccc2c(c1)OCO2 | -7.94% | –
O=C(O)c1coc2ccccc12 | -8.38% | –
COc1ccc(N=Nc2c(C)[nH][nH]c2=O)cc1 | 0.545% | –
CC(=O)CC(C)(C)S(=O)(=O)c1ccc(NC(C)=O)cc1 | -0.365% | –
CSCCC(NC(=O)c1ccc(Cl)cc1)C(=O)NC(C)(C)C (stereo not drawn) | -9.12% | –
CC(=O)c1c[nH]c(C(=O)NCc2ccccc2Cl)c1 | 7.13% | –
COC(=O)CCC(=O)OC1(C)C(=O)C=C2C=C(C3CC3)N(c3ccccc3)C=C2C1=O (stereo not drawn) | -6.19% | –
C=CCOc1c(Br)cc(CNc2ccc3[nH]c(=O)[nH]c3c2)cc1OCC | -25.8% | –
N#C/C(=N\Nc1ccc([N+](=O)[O-])cc1)C(=N)N1CCOCC1 | -13.4% | –
COc1ccc2c(c1)C(c1ccc(Cl)cc1)NC(=O)C2 (stereo not drawn) | -5.08% | –
COC(=O)[C@H](C)NC(=O)c1cc2c(cn1)[nH]c1ccccc12 | 11% | –
CCOc1ccc(-c2cccc(NS(=O)(=O)c3cc([N+](=O)[O-])ccc3Cl)c2)nn1 | 2.27% | –

Structure (SMILES) | activity change, positive = potentiation | Potency
O=C(O)c1sccc1S(=O)(=O)N1CCN(c2ccc(C(F)(F)F)cn2)CC1 | -3.75% | –
CCN(CC)S(=O)(=O)c1ccc(/C=C/C(=O)Nc2cccc(F)c2)cc1 | -36.7% | –
NNC(=O)C1COc2cc3ccccc3cc2O1 (stereo not drawn) | -31.3% | –
Cc1nc(C(F)(F)F)ccc1C(=O)Nc1ccc(C(F)(F)F)cn1 | -36.1% | –
CSCCCN1CC[C@@H](N2CCN(c3ccccc3F)CC2)[C@H](O)C1 | 12.5% | –
COc1ccc(-[n+]2c(C)cc(/C=C3\Sc4ccccc4N3C)cc2C)cc1 | – | 5.7 µM (active)
Cc1ccc(NC(=O)c2cc(S(=O)(=O)N3CCOCC3)ccc2F)c(C)c1 | -31.2% | –
CS(=O)(=O)N1N=C(c2cccs2)CC1c1ccc(Cl)o1 (stereo not drawn) | 0.108% | –
Cc1ccc(NC(=O)CCn2nc(C)cc2C)cc1 | -6.67% | –
CN(Cc1ccccc1Cl)C(=O)c1cc2ccccc2o1 | -15% | –
COc1ccc(C(=O)NC(CC(C)C)C(=O)O)cc1OC (stereo not drawn) | 3.51% | –
COc1ccc(C(=O)N(C)C2CCCN(Cc3ccccc3F)C2)cc1OC (stereo not drawn) | -1.05% | –
Cc1cccc(NC(=S)NCC(c2cccnc2)N(C)C)c1C (stereo not drawn) | 5.7% | –
CCc1ccccc1NC(=O)CCC(=O)c1cccs1 | 0.167% | –
Cn1c(=O)c2c(-c3ccccc3F)c3c(nc2n(C)c1=O)-c1ccccc1C3O (stereo not drawn) | -24.5% | –
CCNC(=O)NC(=O)C(C)OC(=O)c1cccn1C (stereo not drawn) | -7.78% | –
O=C(CSc1nc(C2CC2)nc2ccccc12)N1CCCCC1 | -6.58% | –
COc1cccc(/C=C/C(=O)Nc2cccc(C(C)=O)c2)c1OC | -16.5% | –
CC(C)(C)c1ccc(C(=O)NNC(=O)C2CCCCC2)cc1 | -33.1% | –
Cc1[nH]c2ccccc2c1CCN(Cc1cccnc1)C(=S)Nc1ccc(F)cc1 | -6.06% | –
Cc1cc(C)cc(Oc2nc3ccccn3c(=O)c2/C=C(\C#N)C(=O)NC2CCS(=O)(=O)C2)c1 (stereo not drawn) | -10.1% | –
CC(=O)c1cccc(NC(=S)NCCc2ccc(Cl)cc2)c1 | -37.8% | –
COc1ccc(C(=O)Nc2ccc3ccccc3c2)cc1 | -32.9% | –

Reference: PubChem BioAssay AID623959 (National Center for Advancing Translational Sciences (NCATS), 2012)
